From the supplement of paper PMC9694430
Where a name gives a salt, the structure may show the parent alone.

What was measured:
Assay in all cases: thermal shift delta Tm vs DMSO control; higher = stronger stabilization (binding)
Details in all cases: 12.5 µM; protein concentration 2 µM
LOC_OS01G57100-cb003 = test system: LOC_OS01G57100-cb003
In short: (§1)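 Rice kinase domain constructs, made in E. coli and purified, were placed in 96-well plates at 2 μM in 19.5 μl of 100 mM potassium phosphate pH 7.5, 150 mM NaCl, 10% glycerol and 5 × SYPRO Orange, with compound in DMSO. A temperature ramp from 25°C to 95°C at 0.05°C/s was used for differential scanning fluorimetry. The melting temperature shift is a triplicate mean compared with DMSO-only protein, derived from Boltzmann fits.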

LOC_OS01G60330-cb001 = test system: LOC_OS01G60330-cb001
In short: as §1

LOC_OS01G60700-cb002 = test system: LOC_OS01G60700-cb002
In short: as §1

LOC_OS01G63280-cb003 = test system: LOC_OS01G63280-cb003
In short: as §1

LOC_OS01G67340-cb003 = test system: LOC_OS01G67340-cb003
In short: as §1

LOC_OS01G70970-cb002 = test system: LOC_OS01G70970-cb002
In short: as §1

LOC_OS02G07810-cb001 = test system: LOC_OS02G07810-cb001
In short: as §1

LOC_OS02G08530-cb003 = test system: LOC_OS02G08530-cb003
In short: as §1

LOC_OS02G14120-cb001 = test system: LOC_OS02G14120-cb001
In short: as §1

LOC_OS02G17970-cb001 = test system: LOC_OS02G17970-cb001
In short: as §1

LOC_OS02G45750-cb003 = test system: LOC_OS02G45750-cb003
In short: as §1

LOC_OS02G54510-cb004 = test system: LOC_OS02G54510-cb004
In short: as §1

LOC_OS03G04050-cb001 = test system: LOC_OS03G04050-cb001
In short: as §1

LOC_OS03G12390-cb001 = test system: LOC_OS03G12390-cb001
In short: as §1

LOC_OS03G27990-cb004 = test system: LOC_OS03G27990-cb004
In short: as §1

LOC_OS03G50450-cb001 = test system: LOC_OS03G50450-cb001
In short: as §1

LOC_OS03G50810-cb003 = test system: LOC_OS03G50810-cb003
In short: as §1

LOC_OS04G35114-cb001 = test system: LOC_OS04G35114-cb001
In short: as §1

LOC_OS04G38480-cb003 = test system: T1, LOC_OS04G38480-cb003
T1 sequence (whole entry): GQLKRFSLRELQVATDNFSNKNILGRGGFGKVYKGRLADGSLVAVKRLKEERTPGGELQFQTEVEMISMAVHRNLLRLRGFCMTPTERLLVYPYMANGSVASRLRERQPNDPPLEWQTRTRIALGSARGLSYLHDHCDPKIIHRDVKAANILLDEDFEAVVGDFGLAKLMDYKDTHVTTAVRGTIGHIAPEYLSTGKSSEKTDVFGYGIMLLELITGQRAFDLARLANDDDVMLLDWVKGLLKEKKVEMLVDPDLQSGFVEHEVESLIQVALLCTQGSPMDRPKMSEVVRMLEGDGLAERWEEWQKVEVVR
In short: as §1

LOC_OS04G41100-cb001 = test system: T2, LOC_OS04G41100-cb001
T2 sequence (whole entry): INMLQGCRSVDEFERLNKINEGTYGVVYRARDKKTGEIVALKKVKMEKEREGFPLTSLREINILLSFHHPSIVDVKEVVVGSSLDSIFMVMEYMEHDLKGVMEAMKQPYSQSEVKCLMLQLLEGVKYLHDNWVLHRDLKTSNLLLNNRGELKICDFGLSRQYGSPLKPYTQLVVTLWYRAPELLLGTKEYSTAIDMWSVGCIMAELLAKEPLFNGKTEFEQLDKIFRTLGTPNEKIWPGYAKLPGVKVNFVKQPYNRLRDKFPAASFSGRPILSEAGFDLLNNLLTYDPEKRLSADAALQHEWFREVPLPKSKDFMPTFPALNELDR
In short: as §1
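Note: purified Escherichia coli-expressed rice kinase domain construct.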

Row | SMILES | thermal shift delta Tm (LOC_OS01G57100-cb003) | thermal shift delta Tm (LOC_OS01G60330-cb001) | thermal shift delta Tm (LOC_OS01G60700-cb002) | thermal shift delta Tm (LOC_OS01G63280-cb003) | thermal shift delta Tm (LOC_OS01G67340-cb003) | thermal shift delta Tm (LOC_OS01G70970-cb002) | thermal shift delta Tm (LOC_OS02G07810-cb001) | thermal shift delta Tm (LOC_OS02G08530-cb003) | thermal shift delta Tm (LOC_OS02G14120-cb001) | thermal shift delta Tm (LOC_OS02G17970-cb001) | thermal shift delta Tm (LOC_OS02G45750-cb003) | thermal shift delta Tm (LOC_OS02G54510-cb004) | thermal shift delta Tm (LOC_OS03G04050-cb001) | thermal shift delta Tm (LOC_OS03G12390-cb001) | thermal shift delta Tm (LOC_OS03G27990-cb004) | thermal shift delta Tm (LOC_OS03G50450-cb001) | thermal shift delta Tm (LOC_OS03G50810-cb003) | thermal shift delta Tm (LOC_OS04G35114-cb001) | thermal shift delta Tm (LOC_OS04G38480-cb003) | thermal shift delta Tm (LOC_OS04G41100-cb001)
1 | Nc1cccc(-c2cc3c(Oc4cccc(O)c4)ncnc3[nH]2)c1 | 2.04 °C | 0.91 °C | 1.51 °C | 2.09 °C | 0.65 °C | 0.81 °C | 1.59 °C | 1.94 °C | 5.81 °C | 0.97 °C | 5.52 °C | 1.7 °C | 0.45 °C | 5.94 °C | 3.84 °C | 0.38 °C | 1.5 °C | 4.56 °C | 2.16 °C | 1.12 °C
2 | COc1cc(Nc2ncc(F)c(Nc3ccc4c(n3)N(COP(=O)(O)O)C(=O)C(C)(C)O4)n2)cc(OC)c1OC [R788 (Fostamatinib) Disodium] | 1.79 °C | 1.17 °C | 1.17 °C | 1.12 °C | 0.57 °C | 1.43 °C | 0.47 °C | 0.82 °C | 5.05 °C | 1.55 °C | 2.5 °C | 0.47 °C | 0.33 °C | 1.17 °C | 1.08 °C | 7.52 °C | 2.27 °C | 2.02 °C | 2.06 °C | 0.34 °C
3 | CCn1c(=O)c(-c2ccc(Cl)cc2Cl)cc2cnc(Nc3ccc(N4CCNCC4)c(F)c3)nc21 | 2.04 °C | 0.13 °C | 1.12 °C | 5.95 °C | 6.72 °C | 2.45 °C | 0.21 °C | 0.94 °C | 7.16 °C | 1.08 °C | 10.1 °C | 8.42 °C | -0.88 °C | 4.85 °C | 10.7 °C | 0.54 °C | 6.99 °C | 11 °C | 3.17 °C | 2.82 °C
4 | COc1cc2nccc(Oc3ccc(NC(=O)c4cn(C(C)C)c(=O)n(-c5ccc(F)cc5)c4=O)cc3F)c2cc1OC | 0.85 °C | 0.41 °C | 0.47 °C | -0.09 °C | 0.68 °C | 0.8 °C | -0.36 °C | 0.66 °C | 8.24 °C | 1.66 °C | 1.35 °C | 0.3 °C | 0.61 °C | 0.23 °C | 0.52 °C | 0.71 °C | 1.15 °C | 0.49 °C | 3.7 °C | 0.44 °C
5 | CCNC(=O)C#Cc1ccc2c(C(=Nc3ccc(CN(C)C)cc3)c3ccccc3)c(O)[nH]c2c1 | -0.26 °C | 0.78 °C | 0.32 °C | 0.72 °C | 1.01 °C | 13.4 °C | 0.15 °C | 2.16 °C | 0.91 °C | 0.63 °C | 7.14 °C | 2.44 °C | -0.2 °C | 1.25 °C | 0.99 °C | 0.07 °C | 4.57 °C | 9.15 °C | 1.25 °C | 4.14 °C
6 | CC(C)CC(NC(=O)C(Cc1ccccc1)NC(=O)C(CCC(N)=O)NC(=O)C(Cc1ccc(O)cc1)NC(=O)C(C)NC(=O)CNC(=O)C(CCCCN)NC(=O)C(Cc1c[nH]c2ccccc12)NC(=O)C(NC(=O)C(Cc1c[nH]c2ccccc12)NC(=O)C(CCCCN)NC(=O)CNC(=O)C(CC(N)=O)NC(=O)C(CCC(=O)O)NC(=O)C(Cc1c[nH]c2ccccc12)NC(=O)C(NC(=O)C(Cc1c[nH]c2ccccc12)NC(=O)C(CO)NC(=O)CNC(=O)C1CCCN1C(=O)C(Cc1c[nH]c2ccccc12)NC(=O)C(CCC(N)=O)NC(=O)C(Cc1ccccc1)NC(=O)CNC(=O)C(N)Cc1c[nH]cn1)C(C)O)C(C)O)C(=O)NC(CCCCN)C(=O)NCC(=O)NCC(=O)NCC(=O)NCC(=O)NC(CO)C(=O)NC(CCCNC(=N)N)C(=O)NC(CCCNC(=N)N)C(=O)NC(CCCNC(=N)N)C(=O)NC(CCCNC(=N)N)C(=O)NC(CCCNC(=N)N)C(=O)NC(CCCNC(=N)N)C(=O)NC(CCCNC(=N)N)C(=O)NC(CCCNC(=N)N)C(=O)NC(CCCNC(=N)N)C(=O)O (stereo not given) | 0.58 °C | 0.74 °C | 0.22 °C | 0.38 °C | 1.17 °C | 0.55 °C | 0.74 °C | 0.87 °C | 1.8 °C | -0.53 °C | 0.69 °C | 0.13 °C | 0.6 °C | -3.52 °C | -3.62 °C | 0.05 °C | -1.39 °C | 0.3 °C | 4.04 °C | 0.4 °C
7 | CN1CCN(C2CCN(C(=O)Nc3cc(Oc4ccc(NC(=O)C5(C(=O)Nc6ccc(F)cc6)CC5)c(F)c4)ccn3)CC2)CC1 [Golvatinib (E7050)] | 0.49 °C | 0.6 °C | 1.6 °C | 0.78 °C | 0.24 °C | 0.6 °C | 0.4 °C | 0.79 °C | 0.6 °C | 2.14 °C | 0.4 °C | -0.38 °C | 0.26 °C | 0.04 °C | 0.36 °C | 0.52 °C | 0.33 °C | 0.27 °C | 1.71 °C | 1.78 °C
8 | CC1(C)OC(=O)C=C[C@]2(C)[C@H]3CC[C@@]4(C)[C@H](c5ccoc5)OC(=O)[C@H]5O[C@]54[C@]3(C)C(=O)C[C@@H]12 [Obacunone] | 1.14 °C | 0.6 °C | 0.14 °C | 0.26 °C | 0.19 °C | 0.13 °C | 0.27 °C | 0.44 °C | 0.92 °C | 0.03 °C | 0.46 °C | -0.19 °C | 0.48 °C | 0.2 °C | 0.14 °C | 0.72 °C | 0.54 °C | -0.27 °C | 1.66 °C | 0.27 °C
9 | COc1cc(Nc2ncc(F)c(Nc3ccc4c(n3)NC(=O)C(C)(C)O4)n2)cc(OC)c1OC [R406 (free base)] | 5.12 °C | 8.58 °C | 0.44 °C | 0.7 °C | 1 °C | 3.16 °C | 2.03 °C | 4.18 °C | 13 °C | 0.86 °C | 4.87 °C | 3.74 °C | 0.5 °C | 7.52 °C | 1.81 °C | 8.85 °C | 4.46 °C | 2.9 °C | 4.51 °C | 1.22 °C
10 | CN1CC[C@H](c2c(O)cc(O)c3c(=O)cc(-c4ccccc4Cl)oc23)[C@H](O)C1 [Flavopiridol HCl] | 1.91 °C | 1.31 °C | 0.43 °C | 1.03 °C | 0.26 °C | 1.67 °C | 1.12 °C | 2.13 °C | 2.4 °C | 0.78 °C | 1.65 °C | 0.99 °C | 0.18 °C | 2.02 °C | 1.25 °C | 0.4 °C | 0.81 °C | 1.99 °C | 1.82 °C | 0.56 °C
11 | Cc1cc(NC(=O)c2cccc(NC(=O)/C=C/CN(C)C)c2)ccc1Nc1nccc(-c2cccnc2)n1 | 1.86 °C | 0.94 °C | 1.77 °C | 0.92 °C | 0.69 °C | 1.62 °C | 1.46 °C | 1.8 °C | 0.95 °C | 1.45 °C | 3.5 °C | 0.3 °C | 1.05 °C | 2.05 °C | 0.81 °C | 1.19 °C | 1.1 °C | 1.79 °C | 1.17 °C | 0.83 °C
12 | O=C(Nc1cccc(C(F)(F)F)c1)c1cccc2cc(Oc3cc(CO)ncn3)ccc12 | 1.09 °C | 0.76 °C | 1.22 °C | 2.3 °C | 0.38 °C | 0.5 °C | 0.69 °C | 0.95 °C | 0.55 °C | 1.28 °C | 0.82 °C | 0.52 °C | 0.59 °C | -0.09 °C | 0.52 °C | 0.11 °C | 0.03 °C | 0.55 °C | 1.4 °C | 0.37 °C
